# Rows were chosen to be rich in hits. Some 7.9% of all compounds tested hit in one or more screens of this group.
# NOMO-1 viab = STK33 inhibitor candidate reducing NOMO-1 cell viability. NOMO-1 AML viability, CellTiter-Glo luminescence, 72 h. inhibition, % (concentration not given with the values). hit rate 7.5% among 37,000. AID 2330; in the data active = inhibition above about 80%; inconclusive = no clear call, values can overlap the other calls
# Shh pathway inh = blocks Sonic Hedgehog signaling; Shh-LIGHT2 Gli-luciferase reporter, 30 h; inhibition, % (no concentration beside the values); hit rate 2.1% among 22,000;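 active = mean inhibition across valid replicates above about 65%, limit read from the data; inconclusive = mean under the limit, yet half or more replicates past it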;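 also: pathway switched on by Shh-conditioned medium diluted 1 in 25 in low serum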
# MITF inh = MITF inhibition. TRPM1 promoter luciferase, luminescence, 24 h. inhibition, % (no concentration beside the values). hit rate 0.28% among 37,000; in the data active = inhibition above about 85%; inconclusive = no clear call, values can overlap the other calls; inactive = below about 68%;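 also: human melanocyte line stably carrying TRPM1 promoter luciferase reporter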
# Starred values were filed as active, the others as inactive; ? = inconclusive; · = no result shown; ! = not confirmed by another sample.
SMILES,NOMO-1 viab,Shh pathway inh,MITF inh
C[C@@H]1CN([C@H](C)CO)C(=O)c2cc(NC(=O)Nc3cccc4ccccc34)ccc2O[C@@H]1CN(C)Cc1ccc(C(=O)Nc2ccccc2N)cc1,105*,·,4
C[C@@H]1CN([C@@H](C)CO)C(=O)c2cc(NS(=O)(=O)c3ccc(F)cc3)ccc2O[C@@H]1CN(C)C,-11,·,3
C[C@@H]1CN([C@@H](C)CO)C(=O)c2cc(NC(=O)Cc3ccccc3)ccc2O[C@@H]1CN(C)Cc1ccc(Cl)c(Cl)c1,60,·,30
O=C(CNS(=O)(=O)c1ccccc1)Nc1cccc(Cl)c1Cl,1,·,-24
C[C@@H]1CN([C@@H](C)CO)C(=O)c2cccc(NC(=O)Nc3ccc(F)cc3)c2O[C@@H]1CN(C)Cc1ccc2c(c1)OCO2,23,2,-27
COc1cccc(S(=O)(=O)NCC(=O)N2CCCCC2C)c1 (stereo not given),-4,·,6
Cc1ccc(C(=O)CC(C(=O)O)N2CCN(C)CC2)cc1 (stereo not given),14,?,-1
COc1cc(O)c(CC=C(C)C)cc1C(=O)/C=C/c1ccc(O)c(CC=C(C)C)c1,86*,-6,2
C[C@@H]1CN([C@H](C)CO)C(=O)Cc2cc(NS(=O)(=O)c3ccc(F)cc3)ccc2O[C@@H]1CN(C)Cc1ccccc1,13,11,9
CCOc1c(Cl)cc(CNCc2ccccn2)cc1OC,13,·,-23
C[C@H]1CN([C@@H](C)CO)C(=O)c2cc(NS(C)(=O)=O)ccc2O[C@@H]1CN(C)S(=O)(=O)c1cccs1,21,-15,-7
Cc1sc(NC(=O)COc2ccc(-c3ccccc3)cc2)c(C(N)=O)c1C,-3,·,-23
COc1ccc([N+](=O)[O-])cc1NC(=O)COc1ccc(C(C)(C)C)cc1Br,14,·,89*
C[C@H](CO)N1C[C@H](C)[C@@H](CN(C)S(=O)(=O)c2ccccc2)Oc2c(NC(=O)Nc3ccc(C(F)(F)F)cc3)cccc2C1=O,34,-16,-3
COc1ccc(C(=O)Nc2ccc(C(=O)NCc3ccco3)cc2)cc1,28,·,-2
COc1ccc(S(=O)(=O)N(C)C[C@H]2Oc3ccc(NC(=O)Nc4ccc(C(F)(F)F)cc4)cc3C(=O)N([C@H](C)CO)C[C@@H]2C)cc1,45,32,52
COc1ccc(S(=O)(=O)Nc2ccc3c(c2)CC(=O)N([C@H](C)CO)C[C@@H](C)[C@H](CN(C)Cc2ccccc2)O3)cc1,-10,23,-11
COc1ccc(NC(=O)C(C)N(c2cc(C)cc(C)c2)S(C)(=O)=O)c(OC)c1 (stereo not given),4,·,8
COc1ccc(C(=O)CSc2nnc(-c3ccc(OC)c(OC)c3)n2-c2ccc(C)cc2)cc1,39,·,-10
COc1ccc(S(=O)(=O)N(C)CC(=O)Nc2ccc3c(c2)OCCO3)cc1C,4,·,-6
C[C@H](CO)N1C[C@H](C)[C@@H](CN(C)Cc2ccc3c(c2)OCO3)Oc2c(NC(=O)CCCCCC(=O)Nc3ccccc3N)cccc2C1=O,123*,·,24
Cc1ccc2nc(SCC(=O)NCc3ccccc3)[nH]c2c1,12,·,-8
CS(=O)(=O)N(CC(=O)Nc1cc(Cl)ccc1Oc1ccccc1)c1cc(Cl)ccc1Cl,70,·,27
Cc1ccc(S(=O)(=O)Nc2ccc3c(c2)C(=O)N([C@@H](C)CO)C[C@@H](C)[C@@H](CN(C)Cc2ccc(Oc4ccccc4)cc2)O3)cc1,113*,·,37
C[C@@H]1CCCCO[C@@H](CN(C)Cc2ccc(C(=O)Nc3ccccc3N)cc2)[C@@H](C)CN([C@H](C)CO)C(=O)c2cc(NS(C)(=O)=O)ccc2O1,?,·,-9
SMILES,NOMO-1 viab,Shh pathway inh,MITF inh
C[C@@H]1CN([C@H](C)CO)C(=O)c2cc(NC(=O)Nc3ccc(F)cc3)ccc2O[C@H]1CN(C)Cc1ccc(C(F)(F)F)cc1,117*,-13,69
O=C1C=CC(=O)N1c1ccccc1,114*,·,64
C[C@H]1CN([C@@H](C)CO)C(=O)c2cccc(NC(=O)C3CCCCC3)c2O[C@H]1CN(C)S(=O)(=O)c1ccc(F)cc1,21,82*,-12
Cc1ccc(S(=O)(=O)Nc2ccc3c(c2)C(=O)N([C@@H](C)CO)C[C@H](C)[C@H](CN(C)Cc2ccc(-c4ccccc4)cc2)O3)cc1,56,·,-1
COc1cc2c(c(N)c1OC)C(=O)/C(=C/c1cc(C)c(O)c(C)c1)C2,97*,84*,-1
C[C@@H]1CN([C@H](C)CO)C(=O)Cc2cc(NC(=O)Nc3ccc(F)cc3)ccc2O[C@@H]1CN(C)S(=O)(=O)c1ccc(F)cc1,-1,12,10
CCNc1nc(SCC(N)=O)nc(N2CCOCC2)n1,17,·,-9
CNCC(O)Cn1c2ccccc2c2ccccc21 (stereo not given),7,·,-17
O=C1c2c(O)cc(O)cc2O[C@@H](c2ccc(O)cc2)[C@H]1[C@@H]1C(=O)c2c(O)cc(O)cc2O[C@H]1c1ccc(O)cc1,58,72*,-5
C[C@@H]1CCCCO[C@@H](CN(C)S(=O)(=O)c2ccc(Cl)cc2)[C@@H](C)CN([C@H](C)CO)C(=O)c2cc(NC(=O)Nc3ccc(C(F)(F)F)cc3)ccc2O1,23,-11,0
Cc1c(Br)ccc(NC(=O)CSc2nnc(-c3ccc(Cl)cc3)n2C)c1C,33,·,-67
C[C@@H]1CN([C@H](C)CO)C(=O)Cc2cc(NC(=O)C3CCCCC3)ccc2O[C@@H]1CN(C)Cc1ccccc1,41,-5,3
C[C@@H]1CN([C@H](C)CO)C(=O)c2cc(NC(=O)Cn3cnnn3)ccc2O[C@H]1CN(C)C(=O)Nc1cccc2ccccc12,1,·,-3
Cc1cc(OCC(=O)NCc2cccnc2)c(C)cc1Br,40,·,-13
C[C@@H]1CN([C@@H](C)CO)C(=O)c2cc(NS(=O)(=O)c3ccc(Cl)cc3)ccc2O[C@H]1CN(C)Cc1ccc(-c2ccccc2)cc1,106*,-3,27
Cc1ccc(S(=O)(=O)Nc2ccc3c(c2)C(=O)N([C@H](C)CO)C[C@H](C)[C@H](CN(C)C(=O)Nc2cccc4ccccc24)OCCCC[C@@H](C)O3)cc1,111*,-9,11
COc1ccc(-c2c(C(F)(F)F)oc3cc(OCC(=O)Nc4ccc(C)cc4)ccc3c2=O)cc1OC,-4,·,29
COC(=O)Nc1nc2ccc(C(=O)c3ccccc3)cc2[nH]1,110*,42,30
Cc1ccc(N(CC(N)=O)S(=O)(=O)c2ccc(Cl)cc2)cc1,-23,·,6
C[C@@H]1CN([C@@H](C)CO)C(=O)c2cc(NS(=O)(=O)c3ccc(F)cc3)ccc2O[C@@H]1CN(C)Cc1ccc(Cl)c(Cl)c1,110*,·,65
C[C@@H]1CN([C@H](C)CO)C(=O)c2cc(NC(=O)Nc3ccc(F)cc3)ccc2O[C@H]1CN(C)Cc1ccc(Oc2ccccc2)cc1,71,·,-1
CS(=O)(=O)N(CC(=O)Nc1ccc(C(F)(F)F)cc1)c1ccc(Oc2ccccc2)cc1,109*,·,-47
C[C@@H]1CCCCO[C@@H](CN(C)S(=O)(=O)c2ccc(Cl)cc2)[C@@H](C)CN([C@H](C)CO)C(=O)c2cc(NS(=O)(=O)c3ccc(Cl)cc3)ccc2O1,91*,71*,53
CC(C)NC(=O)Nc1ccc2c(c1)CC(=O)N([C@H](C)CO)C[C@H](C)[C@H](CN(C)Cc1ccc(C(F)(F)F)cc1)O2,32,32,-12

# Screens from PubChem BioAssay.
